Screens: PubChem, National Center for Advancing Translational Sciences (NCATS)
Tb PFK block: blocks T. brucei phosphofructokinase; O15648; T. brucei PFK, ADP-Glo luminescence; Potency, µM (highest dose often 57.5 µM), most hits filed as inhibitors; 330,000 compounds, 0.17% hits; note: nearly all actives have a fitted effect of over 60% in size
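In TEA buffer at pH 8.0 with 5 mM MgCl2, enzyme (1.25 nM) converted F6P (0.5 mM) and ATP (0.1 mM) for 45 min at room temperature. ADP product was read by luciferase luminescence.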
PKM2 act: increases activity of human pyruvate kinase M2; P14618; purified PKM2, Kinase-Glo ATP luminescence, activation; response scale: 0% is enzyme alone, no compound; Potency, µM (titrated, usually from 57.5 µM), usual class: activators; 260,000 compounds, 0.34% hits; note: nearly all actives have a fitted effect of over 55% in size
Target sequence (P14618 whole entry, looked up): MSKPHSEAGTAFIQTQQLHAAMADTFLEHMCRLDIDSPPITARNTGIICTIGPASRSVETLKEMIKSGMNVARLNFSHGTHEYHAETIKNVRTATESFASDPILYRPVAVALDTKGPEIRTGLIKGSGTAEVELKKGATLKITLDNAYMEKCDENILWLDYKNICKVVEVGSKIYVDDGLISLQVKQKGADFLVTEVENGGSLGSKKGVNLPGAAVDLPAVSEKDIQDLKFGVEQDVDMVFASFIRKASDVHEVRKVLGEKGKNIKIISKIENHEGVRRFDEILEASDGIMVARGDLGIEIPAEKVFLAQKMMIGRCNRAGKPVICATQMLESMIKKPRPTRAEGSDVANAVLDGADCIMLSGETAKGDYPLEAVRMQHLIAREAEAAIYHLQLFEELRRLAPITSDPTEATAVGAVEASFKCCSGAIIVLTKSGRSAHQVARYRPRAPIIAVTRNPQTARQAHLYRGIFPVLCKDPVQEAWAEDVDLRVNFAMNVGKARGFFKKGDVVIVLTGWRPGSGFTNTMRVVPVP
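Purified hPK-M2 (>95% pure) converted ADP (0.1 mM final) to ATP with 0.5 mM PEP in 50 mM imidazole pH7.2, KCl, MgCl2, Tween 20, BSA; 1 h at room temperature. ATP detected by Kinase-Glo luminescence.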
A-T KAP1 phos: potential ataxia-telangiectasia treatments restoring KAP-1 phosphorylation; F2112 A-T fibroblasts, KAP-1 phosphorylation AlphaLISA; neocarzinostatin DNA damage 30 min before lysis; Potency, µM (top dose mostly 57.5 µM), most hits filed as activators; 320,000 compounds, 0.19% hits; note: nearly all actives have a fitted effect of over 45% in size
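hTERT-immortalized A-T patient fibroblasts (F2112), 500 cells/well in OPTI-MEM, 1% FBS, got compounds for 60 min, then NCS for 30 min at 37C. Lysates were then assayed for phospho-KAP-1 by AlphaLISA (anti-pKAP1 donor, anti-KAP1 acceptor beads), 6 hr at 25C.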
IL-2 act: activates IL-2 in a cell-based reporter assay. 360,000 compounds, 0.065% hits. IL-2 activation reporter assay, cell-based qHTS; stimulated with anti-CD3/CD4/CD28 beads; in transgenic mouse T cells. activation, % (series mostly up to about 46 µM). AID 652025; in the data active = activation above about 50%; inconclusive = mostly about 30% to 49%
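Quantitative HTS in unstimulated transgenic mouse T cells, with memory T cells as non-tolerant control and PMA/ionomycin as tolerance-bypass control. Compound pretreatment lasted 60 minutes before 18 h bead stimulation; EGFP/DsRed fluorescence read.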
TCR act: T cell receptor activation; 330,000 tested, under 10 active; AID 504894; Potency, µM (series often up to 9.22 µM), usual class: activators; primary human leukocytes, anti-CD3, IL-2 HTRF, 48 h
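HTRF read-out of IL-2 secretion: europium cryptate donor excited at 320nm, d2 acceptor emission at 665nm. Cells were primary human leukocytes incubated 48 hr with compounds and a-CD3 beads, supplying TCR signal only.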
a7 integrin act: activators of alpha7 integrin expression for muscular dystrophy. alpha7betagal myoblasts, beta-gal FDG fluorescence, 48 h. Potency, µM (top dose mostly 38.3 µM), actives largely listed as activators. 350,000 compounds, 0.064% hits. AID 624291; note: nearly all actives have a fitted effect of over 60% in size
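Alpha7betagal+/- myoblasts (passage 13) were plated 16-24 hr, then exposed to compounds (1:260 dilution of DMSO stock) for 48 hours at 37C. After MPER lysis, β-galactosidase reporter activity was read as FDG fluorescence (ex 480/em 540) after 30 minutes.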
Numbers stand for hits; – = inactive; ? = inconclusive; · = no result given; [ ] = another dose, or the depositor's remark. Only some compounds are listed: those with a hit (about 0.69% of all), similar ones and a draw of the others. Unless noted, calls come from the whole dose curve; as a rule, active = well fitted curve in the direction sought with a large enough effect; inconclusive = small, poorly fitted or top-dose-only effect, or another doubt; inactive = no such curve, though single readings can be large; an effect the other way counts as inactive or inconclusive.

SMILES	Tb PFK block	PKM2 act	A-T KAP1 phos	IL-2 act	TCR act	a7 integrin act
Oc1ccc(CNCc2ccc3c(c2)OCO3)c2cccnc12	–	·	–	·	·	·
CCOC(=O)c1sc(=N)n(-c2ccc(OC)cc2)c1C	?	–	–	–	–	2µM
COCCNC(=O)CSc1n[nH]c(=O)n1CCc1ccccc1	–	·	18µM	–	–	–
COCCNc1nc(C)nc2c1nc(-c1ccccc1)n2CCCN1CCCCC1C (configuration not stated)	·	–	·	·	·	·
CCOc1ccc(-n2nnc3c(=O)n(CC(=O)Nc4cc(C)on4)cnc32)cc1	–	15.8µM	–	–	–	–
O=[N+]([O-])c1ccccc1S(=O)(=O)NCC1CCC(CNCC2CCc3ccccc3C2)CC1 (configuration not stated)	·	–	·	·	·	·
Cc1ccc(C)c(-c2csc(Nc3ncccn3)n2)c1	–	·	3.2µM	–	–	–
COc1ccccc1C(=O)N=c1sc2c(C)ccc(OC)c2n1C	–	–	15.8µM	–	–	–
COCCN=C1OC(=O)N2C(=O)C3=C4C(C[C@H]5C(=O)N(CC(=O)OC)C(=O)[C@H]5[C@H]4[C@@]12Cc1ccccc1)[C@H]1C(=O)N(CC(=O)OC)C(=O)[C@H]1[C@H]3C (some centres not stated)	·	–	·	·	·	·
COc1ccc(C(C)(O)c2nc(-c3cccc(O)c3)cs2)cc1 (configuration not stated)	·	·	·	–	·	·
Cc1cc(CNC(=O)[C@@H]2C[C@H]2[C@@H](NP(=O)(c2ccccc2)c2ccccc2)c2ccccc2)nn1C	·	–	·	·	·	·
O=C(CCCc1nc2ccccc2s1)N1CCN(S(=O)(=O)c2cccs2)CC1	–	4.47µM	–	–	–	–
O=C(O)c1cccc(N2C(=O)C3CC=CCC3C2=O)c1 (configuration not stated)	–	–	–	–	–	–
CCc1c2c(nc3cccc(SC)c13)COC2	·	–	·	·	·	·
C=CCCC(=O)NC1CC(C)(C)Cc2c1cnn2-c1cccc(F)c1 (configuration not stated)	–	–	–	–	–	–
Cc1ccc(-c2nc(C=Nc3ccc(O)cc3)c(O)o2)cc1	–	–	–	77	–	–
C/C(CCc1oc2c(Br)cc(Br)cc2c1-c1ccc(C)o1)=N\O	–	16µM	–	–	–	–
CCC1=C2CC[C@H]3C(=O)N(c4ccccc4)C(=O)[C@H]3[C@H]2[C@@]2(Cc3ccccc3)C(=NCc3ccccc3)OC(=O)N2C1=O	·	–	·	·	·	·
c1ccc2c(c1)ncn2Cc1nnc2sc(-c3ccncc3)nn12	–	8.9µM	–	–	–	–
O=C(COC(=O)CNC(=O)c1ccc([N+](=O)[O-])o1)Nc1ncc(Cl)cc1Cl	–	·	35µM	–	–	–
CCC/C=C(\CCC)C(NC(=O)c1ccc(C(F)(F)F)cc1)c1ccc(C(F)(F)F)cc1 (configuration not stated)	·	–	·	·	·	·
COc1ccc(-c2cc(COc3ccccc3)on2)cc1	–	–	–	–	–	10µM
O=C(O)c1cc(N=Cc2c(O)c3ccccc3oc2=O)ccc1O	–	·	–	–	–	7.1µM
COc1ccc(C(=O)N=c2sc3c(C)ccc(OC)c3n2C)cc1OC	–	–	–	–	–	–
COc1ccc2c(c1)c1ncn(Cc3ccc(F)cc3)c(=O)c1n2C	–	–	–	–	–	–
SMILES	Tb PFK block	PKM2 act	A-T KAP1 phos	IL-2 act	TCR act	a7 integrin act
O=C(N/N=C/c1cn[nH]c1-c1ccc(F)cc1)c1ccncc1	–	–	–	–	–	14µM
COc1ccc(CN2CCN(C(=O)c3ccc(S(=O)(=O)NCc4ccco4)cc3)CC2)cc1	–	·	–	–	–	–
C#CCOCCOCCOCCNc1nc(N2CCN(C(=O)[C@H](CCCCN)n3cc(C(N)CO)nn3)CC2)nc(N2CCN(C(=O)[C@H](CCC(=O)O)n3cc(C(N)CC(C)C)nn3)CC2)n1 (some centres not stated)	–	–	40µM	·	·	·
Cc1cc(N2C(=O)C=CC2=O)c([N+](=O)[O-])cc1C	?	5.6µM	–	–	–	–
O=C(Cc1c(Cl)cccc1Cl)OCC(=O)N1CCN(C(=O)c2ccco2)CC1	–	–	–	–	·	–
CCc1ccccc1N=Cc1c(C)c(C#N)c2[nH]c3ccccc3n2c1=O	·	·	·	123	–	–
Cc1cc2c(s1)c(C#N)c(C(=O)NCc1ccccc1F)n2C	–	·	–	·	·	·
NS(=O)(=O)c1ccc(N2N=C(c3ccccc3)CC2c2cccc(F)c2)cc1 (configuration not stated)	–	–	40µM	–	–	–
Cc1ccc(-c2csnn2)cc1	–	–	–	–	–	10µM
CC(C)(C)c1cc(C(=O)/C=C/c2ccc(C(=O)O)cc2)cc(C(C)(C)C)c1	·	–	·	·	·	·
CCOc1ccc(CCN2C(=O)C(=O)N([C@H](CCCN(C)Cc3ccccc3)CNCc3ccccc3)C[C@@H]2C(C)C)cc1	–	–	40µM	·	·	·
CCCn1c(C)nc2c(NCCN(C(C)C)C(C)C)nc(C)nc21	·	–	·	·	·	·
C=CCN1c2ccccc2[C@]23C[C@@H](C(=O)OC)N(S(=O)(=O)c4ccc(Br)cc4)C2=NC(C(=O)OC)=C(C(=O)OC)[C@H]13	·	–[11.5 µM]	·	·	·	·
O=C(NCc1cccc(Cl)c1)N1CCN(S(=O)(=O)c2ccccc2F)CC1	–	14.1µM	–	–	–	–
COc1ccc(N2CCN(C(=O)CCC(=O)N3Cc4ccccc4Oc4ncccc43)CC2)cc1	–	·	–	–	–	–
c1cncc(-c2nn3c(Cn4cnc5ccccc54)nnc3s2)c1	?	?	–	–	–	–
N#CC1=C(N)Oc2cc(O)ccc2C1c1ccncc1 (configuration not stated)	–	20µM	–	–	–	–
Fc1ccc(OCc2cc(-c3ccccc3)no2)cc1	–	·	–	–	–	–
COc1ccc(CNC(=O)COC(=O)CCc2c[nH]c3ccccc23)cc1	–	–	–	–	–	10µM
CCCn1c(-c2ccc(F)cc2)nc2c(N3CCN(Cc4nc(OC)cc(OC)n4)CC3)nc(C)nc21	·	–	·	·	·	·
N#Cc1c(-c2ccccc2)cc(-c2ccccc2)[nH]c1=O	–	·	0.79µM	–	–	–
C=CCn1c(=N)n(CC(=O)c2ccc(Cl)cc2)c2ccccc21	–	·	16µM	–	–	–
O=C(NC(=S)NCCC1=CCCCC1)c1ccc(Br)o1	–	–	–	–	–	7.1µM
CC1(C)CC(=O)C2=C(C1)O[C@@]1(CCCCN3C(=O)c4ccccc4C3=O)Cc3cc(C#N)ccc3C2O1	–[11.5 µM]	–[11.5 µM]	–[11.5 µM]	·	·	·
CCCSc1ccccc1C(=O)N1CCN(C(=O)c2ccco2)CC1	–	–	–	–	–	–
CC1(C)CC(=O)C(C(c2ccc(F)cc2)C2C(=O)CC(C)(C)CC2=O)C(=O)C1	–	–	–	–	–	–
